According to PubChem BioAssay AID492949 (National Center for Advancing Translational Sciences (NCATS), 2010):
Results filed as inconclusive are left out. Activity calls are given as the source filed them. The call rests on the fitted dose curve; in most records, active means well fitted activation curve with a large enough effect; inconclusive means small, poorly fitted or top-dose-only effect; inactive means no such curve, though single readings can be large or run the other way.

Target: Relaxin receptor 1 (Homo sapiens) (UniProt Q9HBX9)
Assay: qHTS Assay for Agonists of the Relaxin Receptor RXFP1: THP1 Hit Validation; further: nearly all actives have a fitted effect of over 60% in size;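 on activation: 0% = buffer alone basal and 100% = 29 nM porcine relaxin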
Conditions: THP1-RXFP1 cells, cAMP TR-FRET, 30 min; series mostly up to 115 µM; activation: at the top concentration
Method in brief: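 THP1 cells stably expressing RXFP1, treated 30 min at 37 C with compounds alongside PDE4 inhibitor Ro 20174. cAMP read by HTRF TR-FRET after lysis; normalized to buffer and 29 nM porcine relaxin; EC50 from Hill fits.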
Potency means the concentration at half of the fitted maximal effect.

Sequence of Relaxin receptor 1 (Homo sapiens) (Q9HBX9 whole entry, looked up): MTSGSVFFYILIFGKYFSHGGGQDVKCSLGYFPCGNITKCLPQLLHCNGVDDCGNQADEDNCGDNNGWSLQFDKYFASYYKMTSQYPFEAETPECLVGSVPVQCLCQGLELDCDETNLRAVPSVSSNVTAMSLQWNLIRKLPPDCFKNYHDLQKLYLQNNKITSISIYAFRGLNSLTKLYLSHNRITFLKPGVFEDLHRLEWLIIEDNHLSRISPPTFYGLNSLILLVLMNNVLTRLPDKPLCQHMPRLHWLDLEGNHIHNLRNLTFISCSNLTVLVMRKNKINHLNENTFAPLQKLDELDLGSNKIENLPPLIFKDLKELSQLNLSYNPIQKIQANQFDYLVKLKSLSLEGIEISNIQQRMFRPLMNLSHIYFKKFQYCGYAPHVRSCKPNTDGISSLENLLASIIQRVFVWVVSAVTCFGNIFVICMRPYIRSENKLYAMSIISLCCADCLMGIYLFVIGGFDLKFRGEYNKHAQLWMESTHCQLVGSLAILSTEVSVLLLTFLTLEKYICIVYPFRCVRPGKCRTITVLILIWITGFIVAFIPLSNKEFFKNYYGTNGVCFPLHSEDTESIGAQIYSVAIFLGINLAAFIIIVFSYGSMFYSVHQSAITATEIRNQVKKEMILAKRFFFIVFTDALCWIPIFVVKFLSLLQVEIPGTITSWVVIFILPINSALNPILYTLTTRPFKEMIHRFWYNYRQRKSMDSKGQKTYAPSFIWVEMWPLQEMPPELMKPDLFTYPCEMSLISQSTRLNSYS

SMILES | Potency | activation
CCN(CC)c1ccc(S(=O)(=O)N2CCOCC2)cc1NC(=O)CSc1nncn1C | 15.4 µM (active) | –
O=C(Nc1cc(S(=O)(=O)N2CCOCC2)ccc1N1CCOCC1)c1cn2ccccc2n1 | 8.7 µM (active) | –
CC(C)c1ccccc1NC(=O)c1ccccc1NC(=O)C1CCCCC1 | – | -0.0827% [at 125 µM] (inactive)
Cc1ccc2[nH]c3c(=S)nc[nH]c3c2c1 | 6.9 µM (active) | –
